The record followed here is PubChem BioAssay (NCI).

SMILES strings stand for the structures. “And” between values parts separate entries of the source, which are not always exact repeats. Equal values may be shown once. Compounds without any hit were thinned out: in the full panel of roughly 83,000, 20% have a hit.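 Each cell line was grown in a 96-well plate and treated with one concentration of compound for 48 hours. Values below 10 were considered active.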 A number with no mark means an inactive call. The source made the active and inactive calls.

What all share (assay): NCI-60 one-dose screen, 48 h (100 = growth as untreated, 0 = no growth, -100 = all killed)
Common to all, as to conditions: 10 µM unless noted

Experiment [1] has as its system HCT-15 colon.
For experiment [2], the system named is HT29 colon.
Experiment [3] concerns SNB-75 CNS.
In experiment [4] the test system is SNB-19 CNS.
Experiment [5] deals with U251 CNS.
The subject of experiment [6] is PC-3 prostate.
Experiment [7] deals with SK-MEL-5 melanoma.
The subject of experiment [8] is UACC-62 melanoma.
For experiment [9], the system named is LOX IMVI melanoma.
Experiment [10] has as its system SK-MEL-28 melanoma.
The test system of experiment [11] is SK-MEL-2 melanoma.
Experiment [12] relates to SN12C renal.
In experiment [13] the test system is UO-31 renal.
In experiment [14] the test system is TK-10 renal.
Experiment [15] relates to ACHN renal.
Experiment [16] concerns CAKI-1 renal.
Experiment [17] relates to A498 renal.
Experiment [18] deals with CCRF-CEM leukemia.
The test system of experiment [19] is MOLT-4 leukemia.
For experiment [20], the system named is EKVX NSCLC.

Consider `CCOC(=O)NC(N)=O`, for which the growth is 105% and 98% in [1]; 99.9% and 106% in experiment [2]; 84.3% and 87.6% in experiment [3]; 103% and 100% in [4]; 101% and 96.4% in experiment [5]; 99.3% and 92.8% in experiment [6]. Moreover, the growth was 101% in experiment [7]; 103% in experiment [8]; 97.9% and 94.7% in [9]; 112% and 108% in [10]; 98.7% and 126% in experiment [11]; 103% and 98.1% in experiment [12]. In addition, the growth in experiment [13] was 86.6% and 95.3%; in experiment [14], 88.4%; in experiment [15], 100% and 103%; in experiment [16], 99.1% and 101%; in experiment [17], 101% and 104%; in experiment [18], 99.2% and 99.3%. In addition, in [19], the growth was 97.2% and 106%.

As to `O=P(O)(O)OC1C(OP(=O)(O)O)C(OP(=O)(O)O)C(OP(=O)(O)O)C(OP(=O)(O)O)C1OP(=O)(O)O.[Cu+2]` (centres undefined), the growth in [1] is 102%; in experiment [2], 96.5%; in experiment [3] it was 136%; in experiment [4], 106%; in experiment [5] it was 32.6%; in [6], 105%. Also, the growth in experiment [7] was -56.1% (active); in experiment [8] it was 79.7%; in [9], 69.7%; in [10], 116%; in [11] it was 92.9%; in [20], 126%. Also, the growth in experiment [12] was 87.4%; in experiment [13], 98.2%; in [14], 118%; in [16] it was 113%; in [17], 85.3%; in experiment [18] it was 101%. In experiment [19], the growth was 98.9%.

With `CC(=O)Oc1cc(C)c(OC(C)=O)c(C)c1C`, the growth was 98% in [1]; 114% in [2]; 132% in [3]; 96.4% in [4]; 104% in [5]; 90.5% in experiment [6]. The growth in [7] is 91.4%; in experiment [8], 93.1%; in [9], 83.6%; in experiment [10] it was 130%; in experiment [11] it was 102%; in experiment [12] it was 98.9%. The growth in [13] was 88.2%; in experiment [14] it was 124%; in experiment [15], 100%; in experiment [16] it was 77.4%; in experiment [17] it was 109%; in [18] it was 100%. In addition, the growth in [19] was 109%.

Turning to `CC(=O)Nc1cscc1NC(C)=O`, the growth in experiment [1] is 106%; in experiment [2] it was 96.2%; in experiment [3], 93.2%; in experiment [4] it was 92.6%; in experiment [5], 98.9%; in experiment [6], 103%. Moreover, the growth was 99.3% in experiment [7]; 93.7% in [8]; 98.6% in experiment [9]; 104% in experiment [10]; 139% in [11]; 73.2% in experiment [20]. In addition, the growth in [12] was 89.1%; in experiment [13], 93.3%; in [14], 97.8%; in experiment [16], 73.1%; in [17], 92.9%; in experiment [18], 89.2%. Moreover, the growth in experiment [19] was 111%.

With `CC(NC(=O)CCl)c1ccccc1` (centres undefined), the growth in experiment [1] is 94.9%; in experiment [2], 104%; in experiment [3], 85.6%; in experiment [4], 103%; in [5], 103%; in experiment [6] it was 95.2%. Besides, the growth in experiment [7] was 93.7%; in experiment [8], 102%; in experiment [9], 98.2%; in experiment [10], 111%; in experiment [11], 104%; in experiment [12], 110%. Also, the growth was 98.8% in experiment [13]; 98.8% in experiment [14]; 106% in experiment [15]; 101% in [16]; 83.9% in experiment [17]; 105% in experiment [18]. The growth in [19] was 101%.

`Cc1cc(-c2ccc(N=Nc3c(C)nn(-c4ccc(S(=O)(=O)O)cc4)c3O)c(C)c2)ccc1N=Nc1ccc(O)c(C(=O)O)c1`: the growth in [1] is 97.9%; in [2], 115%; in [3], 99.9%; in [4], 99.9%; in experiment [5] it was 99.1%; in experiment [6], 98.2%. Further, the growth was 98.7% in [7]; 91.2% in experiment [8]; 95.4% in experiment [9]; 106% in [10]; 73% in experiment [11]; 95.8% in [12]. For the same compound, the growth was 69.1% in experiment [13]; 141% in experiment [14]; 98% in experiment [15]; 100% in [16]; 120% in [17]; 99.4% in experiment [18]. Besides, the growth in experiment [19] was 102%.
